High-throughput results (PubChem BioAssay)
HP1b binding inh: blocks HP1-beta chromodomain binding to methylated histone tails; AlphaScreen HP1-beta / biotin-H3K9me3 peptide binding; AID 540317; Potency, µM (doses to about 114 µM), for inactives: at the top dose activity change, negative = inhibition, actives largely listed as inhibitors; 0.56% of 390,000 active; P83916; further: nearly all actives have a fitted effect of over 70% in size
Target sequence (P83916 whole entry, looked up): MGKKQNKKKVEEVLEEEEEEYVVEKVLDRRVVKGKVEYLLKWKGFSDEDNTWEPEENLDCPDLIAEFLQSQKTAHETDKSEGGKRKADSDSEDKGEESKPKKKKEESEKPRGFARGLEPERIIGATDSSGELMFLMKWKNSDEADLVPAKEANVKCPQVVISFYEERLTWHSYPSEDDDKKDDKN
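AlphaScreen: HP1-beta (50 nM) preformed 30 min with biotin-H3(1-18)K9me3 peptide (50 nM) in PBS pH 7.4, 0.01% Tween-20. Compound added for 30 min at RT, then streptavidin donor/nickel chelate acceptor beads (10 ug/mL) for 30 min.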
JMJD2A Tudor: blocks the human JMJD2A Tudor domain. O75164. 4.4% of 390,000 active. AID 504339. Potency, µM (top dose mostly 114 µM), for the others: at the top dose activity change, negative = inhibition, most hits filed as inhibitors. AlphaScreen JMJD2A-Tudor / H3K4me3 peptide binding; further: on the % scale 0 is the no-effect control and ±100 the full control effect; nearly all actives have a fitted effect of over 50% in size
BAZ2B block: BAZ2B (human) inhibition | AID 504333 | Potency, µM (titrated, usually from 114 µM), for the others: at the top dose activity change, negative = inhibition, actives largely listed as inhibitors | 4.4% of 360,000 active | AlphaScreen BAZ2B-H3K14Ac peptide displacement; further: on the % scale 0 is the no-effect control and ±100 the full control effect; nearly all actives have a fitted effect of over 60% in size
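Inhibition is scored as reduced AlphaScreen emission. The BAZ2B/b-H3(5-23)K14Ac complex (50 nM each) in PBS pH 7.4, 0.01% Tween-20 meets compound (up to 110 uM) for 30 min at RT before bead addition.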
G9a inh: inhibitors of human histone lysine methyltransferase G9a; Potency, µM (highest dose often 102 µM), without a hit: at the top dose activity, negative = inhibition, hits mostly inhibitors; Q96KQ7; G9a H3K9 monomethylation, AlphaScreen, 2 h; AID 504332; 8.8% of 350,000 active; further: on the % scale 0 is the no-effect control and ±100 the full control effect; nearly all actives have a fitted effect of over 75% in size
Target sequence (Q96KQ7 913-1193 limits assumed): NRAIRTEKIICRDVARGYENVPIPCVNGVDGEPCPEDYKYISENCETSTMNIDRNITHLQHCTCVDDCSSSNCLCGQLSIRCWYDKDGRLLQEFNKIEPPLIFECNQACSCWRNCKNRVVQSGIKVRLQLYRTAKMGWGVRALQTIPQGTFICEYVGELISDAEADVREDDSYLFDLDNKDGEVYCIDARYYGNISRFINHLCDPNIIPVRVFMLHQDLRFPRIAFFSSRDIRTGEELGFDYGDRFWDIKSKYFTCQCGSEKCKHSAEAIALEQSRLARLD
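G9a (20 nM) was preincubated 15 min with compound, then reacted 2 h at room temperature with 500 nM biotin-H3K9 peptide and 20 µM SAM. Monomethyl-H3K9 detected by AlphaScreen using anti-H3K9me1 antibody.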
GLS inh: blocks human kidney-isoform glutaminase activity; O94925; GLS enzymatic activity, qHTS titration; Potency, µM (top dose mostly 45.5 µM), for inactives: at the highest dose activity change, negative = inhibition, usual class: inhibitors; 0.21% of 410,000 active; further: on the % scale 0 is the no-effect control and ±100 the full control effect
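Compounds were pin-transferred onto hKGA, after which L-glutamine (1 mM solution) and a detection mix of glutamate oxidase, HRP and Amplex Red were added. Initial and 30 min RT fluorescence reads were collected.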
* = called active by the depositor; u = inconclusive; x = no result shown; [ ] = dose if it differs, or a comment. Shown are actives, neighbours in structure and some others; about 10% of the full set was active somewhere. The call rests on the fitted dose curve; in most records, active means well fitted curve in the direction sought with a large enough effect; inconclusive means small, poorly fitted or top-dose-only effect, or another doubt; inactive means no such curve, though single readings can be large; an effect the other way counts as inactive or inconclusive. Potency means the concentration at half of the fitted maximal effect.

SMILES	HP1b binding inh	JMJD2A Tudor	BAZ2B block	G9a inh	GLS inh
COc1ccc2[nH]c(O)c(N=NC(=O)Cc3cccs3)c2c1	-24%	28µM*	35µM*	-120%[59 µM]	-4%
CCn1c(SCC(=O)c2cc(OC)ccc2OC)nnc1C1CC1	26%	-19%	2%	50µM*	9%
CCOC(=O)N1CCN(S(=O)(=O)c2ccc(C(=O)Nc3nnc(CSC)o3)cc2)CC1	51%	45µM*	79µM*	-3%[59 µM]	1%
Cn1nc(-c2ccc(OCC(=O)Nc3cccc(C(F)(F)F)c3)cc2)c2ccccc2c1=O	16%	-20%	-31%	4%[59 µM]	u
Cc1ccc(OCc2nnc(SCC(=O)c3ccccc3)n2-c2ccccc2)cc1	54%	-26%	9%	u	-7%
O=C(O)c1ccc(Cl)c2c1C1C=CCC1C(c1ccccn1)N2 (stereo unspecified)	x	x	25µM*	2µM*	x
O=C1C=CC(=Nc2ccc(F)cc2)O1	22µM*	45µM*	x	x	12%
CC1CCCCN1C(=O)c1ccc(C(=O)c2ccccc2)cc1 (stereo unspecified)	31%	-2%	x	x	-2%
CC(=O)N1CN(Cc2ccccn2)Cc2c1sc1c2CCCC1	28%	40µM*	28µM*	u	13%
O=C(CN1CCN(Cc2ccccc2)CC1)N/N=C/c1ccco1	51%	-2%	12%	9%	-4%
N#CCC(=O)N/N=C/c1cc(-c2ccccc2)n(-c2ccc(Cl)cc2)c1-c1ccccc1	-34%	u	-6%	-44%	4%
Cc1ccc([C@H]2C[C@H](O)[C@@H](n3cc(C4CC4)nn3)CN2C(=O)C2CCCCC2)cc1	x	x	x	x	-8%
COc1cc(C)ccc1OCCSc1nc2ccc(NC(=O)c3ccco3)cc2s1	10%	-21%	-33%	u	1%
CN(C)c1ccc(C2C=C(c3ccc(Cl)cc3OC(F)F)Nc3ncnn32)cc1 (stereo unspecified)	-25%	45µM*	u	35µM*	3%
COc1ccc(N=Nc2ccc3ccccc3c2)c(O)c1	3.2µM*	10µM*	5.6µM*	10µM*	2%
CCOC(=O)[C@]12CCC=C1N(Cc1cccc3ccccc13)C(=O)[C@H](CC(=O)N1CCN(C(=O)C3CC3)CC1)C2	x	x	x	x	2%
CCOc1ccc(NC(=O)CN(C)C(=O)c2cc(-c3ccc(OC)cc3)nc3ccccc23)cc1OCC	19%	-32%	-33%	50µM*	-1%
CCc1ccc(CN(C)CCc2ccccn2)cc1	u	4µM*	45µM*	u	-5%
CS(=O)(=O)c1ccc(Cl)c(NC(=O)CSc2n[nH]c(-c3cccs3)n2)c1	30%	-14%	5%	21%[2.33 µM]	-3%
CCOC(=O)c1c(C)[nH]c(=S)c(C#N)c1-c1ccc(OC)cc1	26%	-25%	-6%	u	u
Cn1nc(C(C)(C)C)cc1C(=O)N1CCCCC1c1cc(C(=O)Nc2ccccc2)no1 (stereo unspecified)	x	x	x	x	6%
C=CCn1c(SCc2csc(-c3ccc(C)cc3)n2)nnc1-c1ccccc1OC	11%	u	2%	32µM*	2%
Cc1cc2nc3ccc(=[N+](C)C)cc-3sc2cc1N	30%	u	35µM*	x	-4%
O=c1c(-c2nc3ccccc3s2)cccn1Cc1ccc(Cl)cc1	58%	17%	30%	90%	-3%
C/C(=N\Nc1nc2ccccc2[nH]1)c1ccc2c(c1)OCCO2	u	50µM*	32µM*	u	-13%
SMILES	HP1b binding inh	JMJD2A Tudor	BAZ2B block	G9a inh	GLS inh
COc1ccc(CCNCC(=O)Nc2c(C)cc(C)cc2C)cc1OC	87%	-9%	6%	x	3%
COc1ccc(OC)c(NC(=O)C2(C)CCN2C(=O)C2(c3ccc(Cl)cc3)CCC2)c1 (stereo unspecified)	x	x	x	x	2%
O=C(O)C(Cc1ccccc1)N1C(=O)/C(=C/c2cccnc2)SC1=S (stereo unspecified)	-21%	16µM*	-32%	x	0%
COCCNC(=O)CNC(=S)N(Cc1ccccc1)Cc1cccnc1	35%	6%	-3%	19%[59 µM]	-1%
Cc1c(C)c2c(c(C)c1O)CC[C@@](C)(CCC[C@H](C)CCC[C@H](C)CCCC(C)C)O2	21%	-14%	x	19%[59 µM]	2%
COc1ccccc1CN(C)C(=O)COC(=O)c1cc(C)oc1C	13%	-14%	-3%	45µM*	7%
COc1ccccc1CN1CCNC(=O)C1CC(=O)NCCCn1cccn1 (stereo unspecified)	17%	2%	-22%	-2%	0%
CCCCCC(O)(CCN1CCCCC1)c1ccc(OCC)cc1 (stereo unspecified)	9%	40µM*	-16%	15%[59 µM]	-11%
C[C@@H]1C[C@H]2[C@@H]3CCC4=CC(=O)C=C[C@]4(C)[C@@]3(F)C(O)C[C@]2(C)[C@@]1(O)C(=O)CO (stereo partly specified)	16%	0%	x	x	x
COCCSc1ccccc1C(=O)NCC1CCCO1 (stereo unspecified)	20%	-20%	-2%	6.3µM*	0%
C/C=C/C=C/C(=O)[C@@H]1[C@@H]([C@]2(C)OC(=O)C(C)=C2O)[C@H]2/C(=C(O)/C=C/C=C/C)C(=O)[C@]1(C)C(=O)C2(C)O (stereo partly specified)	-21%	45µM*	79µM*	u	10µM*
O=C([C@H]1O[C@@H](n2ccc(=O)[nH]c2=O)[C@H](O)[C@@H]1O)N1CCC(F)(F)CC1	x	x	x	x	3%
CCOC(=O)c1c(-c2cccc([N+](=O)[O-])c2)csc1NC(=O)C1CC1	-9%	-28%	-36%	-11%[2.33 µM]	2%
CCOC(=O)N1CCC(=NNc2nc(C)cc(=O)[nH]2)CC1	31%	-4%	-3%	40µM*	-13%
CC1=C(C(=O)O)N2C(=O)C(NC(=O)C(N)c3ccc(O)cc3)C2SC1 (stereo unspecified)	x	x	x	-29%[2.33 µM]	x
O=c1c(CCc2ccccc2)nc2cnc(Oc3ccccc3)nc2n1C[C@H]1CCCO1	x	x	x	3%[12.7 µM]	x
O=C(NCc1ccccc1)C1Nc2ccc(OC(F)(F)F)cc2C2C=CCC12 (stereo unspecified)	16%	-31%	x	x	-4%
COc1ccc(Cn2c(SCc3ccc(C(=O)NCc4cccs4)cc3)nc3ccncc32)cc1	26%	-15%	-32%	-5%[59 µM]	-2%
COc1cc(/C=N/Nc2nc3ccccc3s2)cc([N+](=O)[O-])c1O	u	40µM*	35µM*	32µM*	u
CN(C)CCCn1c2c(c(SCC(=O)Nc3cccc4ccccc34)nc1=O)CCC2	-9%	-17%	13%	50µM*	-1%
S=c1[nH]nc(CCCc2n[nH]c(=S)o2)o1	u	2.8µM*	-29%	x	0%
Cc1ccc(C(=O)c2sc(Nc3ccccc3)c(S(=O)(=O)c3ccccc3)c2N)c(C)c1	2%[57 µM]	u	-31%	-30%[59 µM]	-3%
Cc1cccc(-n2c(-c3csc(C)c3)n[nH]c2=S)c1	u	11µM*	-33%	0.32µM*	u
COc1ccc(CN(C)CCc2ccccn2)cc1OC	-46%	35µM*	32µM*	3.2µM*	-3%
CCN(CC)CCN(C(=O)c1ccc(S(=O)(=O)N(C)C2CCCCC2)cc1)c1nc2c(C)cccc2s1	6%	-31%	-29%	-15%	-1%
O=C(NCCCCCCCN1CCCCCCC1)C(C1CCCCC1)C1CCCCC1	-4%	-17%	x	x	12%
CC(C)Cn1c(-c2ccc(Br)o2)n[nH]c1=S	29%	4%	-9%	1.8µM*	-6%
